Values joined by “and” are separate entries in the source; they are usually repeats but may differ in a detail not shown here. Identical values can stand only once. Inconclusive results are not listed. A structure can be active in one record and inactive in another. Active and inactive are the calls of the source. Rule for the calls, unless noted: active = hit-call score of the fitted dose curve at least 0.9, where 1 is the maximum; inactive = score below 0.9.

Test [1] is described as follows: CCTE_Shafer_MEA_acute_burst_percentage_mean: CCTE's Neural Acute Assay for Percentage of Spikes in a Burst, Shafer Lab (AID 2284017).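 For AC50: curve fitted for loss of signal so potency reflects decreased burst percentage.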 In outline: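 Primary rat cortical neurons on 48-well MEA plates, treated on DIV 13 or 15 at 0.03-40 uM. Spikes detected at 8x rms noise at 37C; percent change from 40-min baseline to 40-min post-dose recording, fitted versus DMSO.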

Test [2] in a line: CCTE_Shafer_MEA_acute_burst_percentage_std: CCTE's Neural Acute Assay for Standard Deviation of Burst Percentage, Shafer Lab (AID 2284018).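 Note: fitted in the negative direction so actives lower burst percentage SD.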 In short, it runs like this: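 Primary rat cortical neurons on 16-electrode MEA wells were recorded 40 min at baseline (DIV 13 or 15), then 40 min after compound (0.03-40 uM), at 37 C. Well value is SD across electrodes of spikes-in-bursts/total spikes; endpoint is percent change, DMSO-referenced.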

A short description of test [3]: CCTE_Shafer_MEA_acute_per_network_burst_spike_number_std: CCTE's Neural Acute Assay for Standard Deviation of Number of Spikes in a Network Burst, Shafer Lab (AID 2284020).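 Note: fitted for decrease in spike-number SD versus DMSO so actives lower it.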 In outline:
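Primary rat cortical neurons on 48-well MEAs (16 electrodes/well) recorded at DIV 13 or 15: 40-min baseline, then 40 min with compound (0.03-40 uM), 37 C. Value is percent change in SD of spikes per network burst, relative to DMSO.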

The nature of test [4]: CCTE_Shafer_MEA_acute_per_network_burst_electrodes_number_mean: CCTE's Neural Acute Assay for Mean Number of Electrodes in a Network Burst, Shafer Lab (AID 2284021).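 Note: curves fitted for decreases only so hits reduce electrodes per burst.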 In short, it runs like this:
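Percent change from baseline in average electrode count per network burst, rat cortical cultures on 48-well MEAs; 40-min recordings each side of exposure, DIV 13 or 15; threshold 8x rms noise; DMSO as negative control.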

Test [5] is described as follows: CCTE_Shafer_MEA_acute_network_burst_percentage: CCTE's Neural Acute Assay for Percentage of Network Bursts, Shafer Lab (AID 2284022).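 Note: curves fitted for loss so actives lower network burst percentage.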 In outline:
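On DIV 13 or 15, at least three wells of rat cortical neurons per compound are dosed at 0.03-40 uM. Spontaneous firing is detected at 8x rms noise for 40 min before and after dosing at 37 C. The percent change in network-burst spike share is reported.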

A short description of test [6]: CCTE_Shafer_MEA_acute_cross_correlation_area: CCTE's Neural Acute Assay for Area of Cross Correlation, Shafer Lab (AID 2284024).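 Note: area under pooled inter-electrode spike cross-correlation near zero lag as percent change from own baseline; curves fitted for loss of cross-correlation area so actives lower synchrony.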 In outline: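 Extracellular recordings from cultured rat cortical neurons measure network synchrony as cross-correlation area; each well's post-compound value (0.03-40 uM, 40 min) is compared with its own 40 min baseline to give percent change.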

Test [7] is described as follows: CCTE_Shafer_MEA_acute_cross_correlation_HWHM: CCTE's Neural Acute Assay for Cross Correlation at Half Width at Half Maximum, Shafer Lab (AID 2284026).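 For outcome: spontaneous network firing of rat primary cortical neurons on multiwell microelectrode arrays.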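 Note: percent change per well from pre-dose baseline in spike cross-correlogram half width; hits are a decrease in cross-correlogram half width relative to DMSO.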 In short, it runs like this:
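Percent change in cross-correlogram half width at half maximum, narrower meaning more synchrony, was derived per well from paired 40-min recordings before and during exposure to 0.03-40 uM compound in rat cortical cultures at 37 C.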

A short description of test [8]: CCTE_Deisenroth_AIME_96WELL_CTox_Active: Cytotoxicity Assessment (CTOX) in CCTE's 96-well Estrogen Receptor Transactivation Assay with AIME metabolic competence (metabolism positive), Deisenroth Lab (AID 2284028; active = hit-call score of the fitted dose curve at least 0.9, where 1 is the maximum). In outline:
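Chemicals (0.002–200 uM) were first incubated 2 h with alginate-immobilized phenobarbital/beta-naphthoflavone-induced male rat liver S9; conditioned medium then went onto VM7Luc4E2 cells for 24 h, with viability read by protease-substrate fluorescence, fitted bidirectionally.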

Test [9] is described as follows: CCTE_Deisenroth_AIME_96WELL_CTox_Inactive: Cytotoxicity Assessment (CTOX) in CCTE's 96-well Estrogen Receptor Transactivation Assay without AIME metabolic competence (metabolism negative), Deisenroth Lab (AID 2284029; active = hit-call score of the fitted dose curve at least 0.9, where 1 is the maximum). In short, it runs like this:
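Chemicals (0.002 - 200 uM, 10 points) incubated 2 h with alginate-water microspheres (no S9), then medium moved onto VM7Luc4E2 cells for 24 h. Viability by protease-substrate cleavage to fluorescent probe; bidirectional fitting.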

Test [10] is described as follows: CCTE_Shafer_MEA_dev_per_burst_spike_percent: CCTE's Neural Network Formation Assay for Percent of Spikes in a Burst, Shafer Lab (AID 2284032).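 For AC50: fitted as a decrease in burst spike percentage below DMSO baseline.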 In short, it runs like this:
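Rat primary cortical neurons on 16-electrode MEA wells, dosed from plating day 0 for 12 days with renewal on DIV 5 and 9; spikes-in-bursts percentage averaged over bursting electrodes, collapsed as AUC across days 5, 7, 9, 12; loss direction versus DMSO.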

Test [11] can be described thus: CCTE_Shafer_MEA_dev_active_electrodes_number: CCTE's Neural Network Formation Assay for Number of Active Electrodes, Shafer Lab (AID 2284040; active = hit-call score of the fitted dose curve at least 0.9, where 1 is the maximum;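 for AC50: potency for loss of active electrodes versus DMSO so lower counts are hits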). In short, it runs like this: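 Primary rat cortical neurons on 16-electrode MEA wells, exposed from day 0 through day 12 with compound renewed at DIV 5 and 9 feeds. Active electrodes (mean firing ≥5 spikes/min) counted at DIV 5, 7, 9, 12; trapezoidal AUC across days, loss-of-signal versus DMSO.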

A short description of test [12]: CCTE_Shafer_MEA_dev_burst_rate: CCTE's Neural Network Formation Assay for Burst Rate, Shafer Lab (AID 2284042).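 For AC50: potency for loss of burst rate below DMSO control.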 In outline: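 Primary rat cortical neurons on PEI-coated 48-well MEA plates (laminin added with cells at plating) (16 electrodes/well), exposed from plating to day 12, dosing renewed at DIV 5 and 9. Burst rate averaged over active electrodes, recorded DIV 5, 7, 9, 12, summarized as AUC; loss versus DMSO.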

Test [13] is described as follows: CCTE_Shafer_MEA_dev_bursting_electrodes_number: CCTE's Neural Network Formation Assay for Number of Bursting Electrodes, Shafer Lab (AID 2284043; active = hit-call score of the fitted dose curve at least 0.9, where 1 is the maximum;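 for AC50: potency is for loss of bursting electrodes relative to DMSO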). In short, it runs like this: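 Primary rat cortical neurons were cultured on PEI-coated 48-well MEA plates (16 electrodes/well) and exposed from plating through day 12, with compound renewed at feeds on DIV 5 and 9. Electrodes bursting ≥1 per 2 min were counted on DIV 5, 7, 9, 12; trapezoidal AUC taken.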

The nature of test [14]: CCTE_Deisenroth_AIME_384WELL_CTox_Active: Cytotoxicity Assessment (CTOX) in CCTE's 384-well Estrogen Receptor Transactivation Assay with AIME metabolic competence (metabolism positive), Deisenroth Lab (AID 2284037; active = hit-call score of the fitted dose curve at least 0.9, where 1 is the maximum;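 note: activity means signal loss indicating cell death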). In short, it runs like this: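 VM7Luc4E2 breast cells received medium pre-incubated 2 h with chemical over alginate microspheres holding induced male Sprague Dawley rat liver S9; viability read 24 h later by protease-substrate fluorescence. Loss of signal, bidirectional fit, 0.002–200 uM.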

A short description of test [15]: CCTE_Deisenroth_AIME_384WELL_CTox_Inactive: Cytotoxicity Assessment (CTOX) in CCTE's 384-well Estrogen Receptor Transactivation Assay without AIME metabolic competence (metabolism negative), Deisenroth Lab (AID 2284039; active = hit-call score of the fitted dose curve at least 0.9, where 1 is the maximum;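 note: cell viability via live-cell protease substrate cleaved to fluorescent probe; cells exposed 24 h to medium preincubated 2 h with alginate-water beads without S9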). In outline: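 VM7Luc4E2 cells, metabolism-negative arm: test chemicals (0.002–200 uM, 10 points) pre-incubated 2 h with alginate-water microspheres, then medium transferred to cells for 24 h. Viability read as protease-substrate cleavage to fluorescent probe; loss-of-signal, bidirectional fitting.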

The target of test [16] is Estrogen receptor (Homo sapiens) (UniProt P03372). In words: CCTE_Deisenroth_AIME_384WELL_LUC_Shift: CCTE's 384-well Estrogen Receptor Transactivation Assay with AIME metabolic competence data shift (ERTA luciferase; difference in metabolism positive and negative), Deisenroth Lab (AID 2284041).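 Note: shift is response with S9 minus without S9 so positive means metabolism raised ER signal.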 In short, it runs like this: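 Here, parent compounds undergo 2 h phase I metabolism by PB/BNF-induced rat S9 before 24 h transactivation in VM7Luc4E2 cells; the curve models S9-positive minus S9-negative response over a 10-point series.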
Sequence of Estrogen receptor (Homo sapiens) (P03372 whole entry, looked up): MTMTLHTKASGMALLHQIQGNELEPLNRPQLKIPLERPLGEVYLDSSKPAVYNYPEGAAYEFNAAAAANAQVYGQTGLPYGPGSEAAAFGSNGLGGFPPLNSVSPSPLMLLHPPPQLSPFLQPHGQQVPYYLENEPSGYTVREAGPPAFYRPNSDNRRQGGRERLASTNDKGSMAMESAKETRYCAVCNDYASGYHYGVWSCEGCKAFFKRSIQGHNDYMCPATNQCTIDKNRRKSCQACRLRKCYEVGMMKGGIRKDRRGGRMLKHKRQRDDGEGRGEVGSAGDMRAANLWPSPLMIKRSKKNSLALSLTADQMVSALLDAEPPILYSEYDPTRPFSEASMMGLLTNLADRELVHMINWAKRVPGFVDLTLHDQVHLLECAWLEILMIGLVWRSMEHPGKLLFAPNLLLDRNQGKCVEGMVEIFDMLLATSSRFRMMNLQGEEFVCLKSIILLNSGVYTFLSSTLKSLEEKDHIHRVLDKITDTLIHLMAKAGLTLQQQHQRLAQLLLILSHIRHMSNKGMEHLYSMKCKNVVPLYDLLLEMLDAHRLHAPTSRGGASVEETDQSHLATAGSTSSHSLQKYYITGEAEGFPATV

For test [17] the target is unchanged. Nature of the test: CCTE_Deisenroth_AIME_384WELL_LUC_Active: CCTE's 384-well Estrogen Receptor Transactivation Assay with AIME metabolic competence (ERTA luciferase; metabolism positive), Deisenroth Lab (AID 2284030; active = hit-call score of the fitted dose curve at least 0.9, where 1 is the maximum). In outline:
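Estrogenic luciferase signal in VM7Luc4E2 cells is measured at 24 hour, after chemicals have been preconditioned 2 hours with PB/BNF-induced rat hepatic S9 in alginate. Gain of signal is fitted relative to 17beta-estradiol, across 0.002 - 200 uM.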

Test [18] shares this target. Nature of the test: CCTE_Deisenroth_AIME_384WELL_LUC_Inactive: CCTE's 384-well Estrogen Receptor Transactivation Assay without AIME metabolic competence (ERTA luciferase; metabolism negative), Deisenroth Lab (AID 2284038; active = hit-call score of the fitted dose curve at least 0.9, where 1 is the maximum;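 note: hits raise estrogen receptor luciferase signal so potencies reflect agonists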). In outline: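 Metabolism-negative mode: chemicals (10-point, 0.002–200 uM) held 2 h with alginate-water microspheres, then conditioned medium applied to VM7Luc4E2 cells for 24 h. Luciferase induction referenced to 17beta-estradiol.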

Test [19] has the same target. In words: CCTE_Deisenroth_AIME_96WELL_LUC_Active: CCTE's 96-well Estrogen Receptor Transactivation Assay with AIME metabolic competence (ERTA luciferase; metabolism positive), Deisenroth Lab (AID 2284023; active = hit-call score of the fitted dose curve at least 0.9, where 1 is the maximum). In short, it runs like this: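 Chemicals pre-incubated 2 h with alginate-immobilized phenobarbital/beta-naphthoflavone-induced male Sprague Dawley rat liver S9, then medium transferred to VM7Luc4E2 cells for 24 h luciferase read-out. 10-point series 0.002 - 200 uM; fitted relative to 17beta-estradiol.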

The target is the same in test [20]. Nature of the test: CCTE_Deisenroth_AIME_96WELL_LUC_Inactive: CCTE's 96-well Estrogen Receptor Transactivation Assay without AIME metabolic competence (ERTA luciferase; metabolism negative), Deisenroth Lab (AID 2284025; active = hit-call score of the fitted dose curve at least 0.9, where 1 is the maximum). In outline: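 VM7Luc4E2 breast cells, luciferase read 24 h after dosing with medium pre-incubated 2 h on alginate-water lids (metabolism negative). 10-point series 0.002–200 uM, single technical replicate, n≥4; fit relative to 17beta-estradiol.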

As usually defined, the AC50 is the concentration giving half of the maximal activity seen. For the compound `CC(C)(c1ccc(O)cc1)c1ccc(O)cc1`, the concentration at half-maximal activity (AC50) is 28.6 µM (active) in [1]; 28.6 µM (active) in [7]; 125 µM (active) in test [8]; 104 µM (active) in test [9]; 15 µM (active) in [10]; 15 µM (active) in [11]. The AC50 in test [13] is 9.89 µM (active) and 15 µM (active). Also, the outcome in [2], in [3], in test [4], in test [5], in test [6] and in test [10] was inactive. In addition, the compound was classed as inactive in [11], in [12] and in [13].
In the case of `CCCCOCCOCCOCc1cc2c(cc1CCC)OCO2`, the results for the AC50 in [10] and in test [13] were 10 µM (active) and 15.9 µM (active), respectively. Besides, the outcome in test [11] and in [12] was inactive.
Turning to `CCCOC(=O)NCCCN(C)C`, the compound was called inactive in test [14] and in test [15].
Take `Cc1nn(C)c(Oc2ccccc2)c1C=NOCc1ccc(C(=O)OC(C)(C)C)cc1`: the concentration at half-maximal activity (AC50) in test [1] is 3.26 µM (active); in test [2], 7.36 µM (active); in [5], 1.5 µM (active); in test [6], 0.003 µM (active); in test [7], 4.36 µM (active); in test [10] it was 0.00293 µM (active). In addition, the AC50 in test [11] was 0.00264 µM (active); in test [12], 0.00544 µM (active); in test [13], 0.00163 µM (active). Moreover, the outcome in test [3], in test [4], in test [14], in test [15] and in test [16] was inactive.
Turning to `O=C(Nc1ccc([N+](=O)[O-])cc1Cl)c1cc(Cl)ccc1O`, the AC50 in [1] is 0.269 µM (active); in test [3], 0.37 µM (active); in test [4], 0.301 µM (active); in [5], 0.252 µM (active); in test [6], 0.0774 µM (active); in [7], 1.08 µM (active). The call in test [2], in [17], in test [14] and in test [16] was inactive.
Consider `CCCCOC(=O)[C@@H](C)Oc1ccc(Oc2ccc(C(F)(F)F)cn2)cc1`, for which the compound was called inactive in test [17], in test [14], in test [18] and in [16].
For `CC(C)(C)[C@@H](O)[C@@H](Cc1ccc(Cl)cc1)n1cncn1`, the compound was called inactive in test [1], in test [2], in [3], in test [4], in test [5] and in test [6]. Moreover, the call in [7] was inactive.
Regarding `N#CSCSc1nc2ccccc2s1`, the AC50 is 25.5 µM (active) in [1]; 32.7 µM (active) in test [2]; 20 µM (active) in test [3]; 27.2 µM (active) in [4]; 37.2 µM (active) in [5]; 23.9 µM (active) in test [7]. The compound was called inactive in test [6], in test [17], in [14] and in [16].
For the compound `CCOC(=O)c1ccc(O)cc1`, the call in test [19] and in test [8] was inactive. In addition, the AC50 in test [20] is 40.7 µM (active).
Turning to `CCNc1nc(N)nc(Cl)n1`, the compound was called inactive in test [1], in test [2], in test [3], in [4], in [5] and in [6]. Moreover, the compound was classed as inactive in [7].

These data come from PubChem BioAssay (EPA / NIEHS).
